# Hit rate of the full screen: of about 5,500 compounds, about 2,000 (36%) were called active. Another 18% or so got no clear call; they are omitted. The list shows a part of the results. A number with no mark means an inactive call. Rule as the data show it: active = normalized growth mostly below about 0.91 (no sharp cut-off); inconclusive = no clear call, values can overlap the other calls; inactive = mostly above about 0.92.
# Assay: chemical genetic growth profiling, strain panel (AID 1159580);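 also: tested at 20 µM; growth read once vehicle control cultures reached saturation at 30 °C; 1 = growth at the plate median or of vehicle wells; lower values mean less growth of the strain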
# Settings: growth OD
# [1] = S. cerevisiae deletion strains, locus YDL101C, strain DUN1, hits give low values
# [2] = S. cerevisiae deletion strains, locus YHR030C, strain SLT2, hits give low values
# [3] = S. cerevisiae deletion strains, locus YAL040C, strain CLN3, hits give low values
# [4] = S. cerevisiae deletion strains, locus YCL061C, strain MRC1 (second series), hits give low values
# [5] = S. cerevisiae deletion strains, locus YDR363W, strain ESC2, hits give low values
# [6] = S. cerevisiae deletion strains, locus YER002W, strain NOP16, hits give low values
# [7] = S. cerevisiae deletion strains, locus YMR307W, strain GAS1, hits give low values
# [8] = S. cerevisiae deletion strains, locus YNL175C, strain NOP13, hits give low values
# [9] = S. cerevisiae deletion strains, locus YNL197C, strain WHI3, hits give low values
# [10] = S. cerevisiae deletion strains, locus YNL224C, strain SQS1, hits give low values
# [11] = S. cerevisiae deletion strains, locus YNL322C, strain KRE1, hits give low values
# [12] = S. cerevisiae deletion strains, locus YOR083W, strain WHI5 (second series), hits give low values
# [13] = S. cerevisiae deletion strains, locus YPL055C, strain LGE1, hits give low values
# [14] = S. cerevisiae deletion strains, locus YPL241C, strain CIN2, hits give low values
# [15] = S. cerevisiae deletion strains, locus YAL013W, strain DEP1, hits give low values
# [16] = S. cerevisiae deletion strains, locus YDR150W, strain NUM1, hits give low values
# [17] = S. cerevisiae deletion strains, locus YGR078C, strain PAC10, hits give low values
smiles,measurement,setting,value
Cc1ccc(C)c(CSc2nc(C3CCCCC3)c(C#N)c(=O)[nH]2)c1,normalized growth,"S. cerevisiae deletion strains, locus YAR019C, strain CDC15, hits give low values",0.979
same,normalized growth,"S. cerevisiae deletion strains, locus YBL105C, strain PKC1, hits give low values",0.975
same,normalized growth,"S. cerevisiae deletion strains, locus YBR135W, strain CKS1, hits give low values",0.964
same,normalized growth,"S. cerevisiae deletion strains, locus YBR136W, strain MEC1, hits give low values",0.98
same,normalized growth,"S. cerevisiae deletion strains, locus YBR160W, strain CDC28, hits give low values",0.98
same,normalized growth,"S. cerevisiae deletion strains, locus YDL017W, strain CDC7, hits give low values",0.981
same,normalized growth,"S. cerevisiae deletion strains, locus YDL028C, strain MPS1, hits give low values",0.985
same,normalized growth,[1],0.983
same,normalized growth,"S. cerevisiae deletion strains, locus YDL108W, strain KIN28, hits give low values",0.985
same,normalized growth,"S. cerevisiae deletion strains, locus YDL132W, strain cdc53, hits give low values",0.973
same,normalized growth,"S. cerevisiae deletion strains, locus YDL214C, strain PRR2, hits give low values",1
same,normalized growth,"S. cerevisiae deletion strains, locus YDR052C, strain DBF4, hits give low values",0.968
same,normalized growth,"S. cerevisiae deletion strains, locus YDR054C, strain cdc34, hits give low values",0.983
same,normalized growth,"S. cerevisiae deletion strains, locus YDR226W, strain ADK1, hits give low values",0.984
same,normalized growth,"S. cerevisiae deletion strains, locus YDR477W, strain SNF1, hits give low values",1
same,normalized growth,"S. cerevisiae deletion strains, locus YER123W, strain YCK3, hits give low values",1.01
same,normalized growth,"S. cerevisiae deletion strains, locus YER133W, strain GLC7, hits give low values",1.01
same,normalized growth,"S. cerevisiae deletion strains, locus YFL009W, strain cdc4, hits give low values",0.981
same,normalized growth,"S. cerevisiae deletion strains, locus YFL029C, strain CAK1, hits give low values",0.983
same,normalized growth,"S. cerevisiae deletion strains, locus YFR003C, strain YPI1, hits give low values",0.98
same,normalized growth,"S. cerevisiae deletion strains, locus YFR019W, strain FAB1, hits give low values",0.992
same,normalized growth,"S. cerevisiae deletion strains, locus YFR028C, strain CDC14, hits give low values",0.975
same,normalized growth,"S. cerevisiae deletion strains, locus YGR040W, strain KSS1, hits give low values",1.02
same,normalized growth,"S. cerevisiae deletion strains, locus YGR052W, strain FMP48, hits give low values",1.11
same,normalized growth,"S. cerevisiae deletion strains, locus YGR092W, strain DBF2, hits give low values",0.987
same,normalized growth,[2],1.18 [resistant] (active)
same,normalized growth,"S. cerevisiae deletion strains, locus YHR079C, strain IRE1, hits give low values",1.12
same,normalized growth,"S. cerevisiae deletion strains, locus YHR082C, strain KSP1, hits give low values",1.14
same,normalized growth,"S. cerevisiae deletion strains, locus YHR205W, strain SCH9, hits give low values",0.988
same,normalized growth,"S. cerevisiae deletion strains, locus YIL147C, strain SLN1, hits give low values",0.971
same,normalized growth,"S. cerevisiae deletion strains, locus YJL095W, strain BCK1, hits give low values",1.12
same,normalized growth,"S. cerevisiae deletion strains, locus YJL128C, strain PBS2, hits give low values",0.981
same,normalized growth,"S. cerevisiae deletion strains, locus YJL157C, strain FAR1, hits give low values",1
same,normalized growth,"S. cerevisiae deletion strains, locus YJR016C, strain ILV3, hits give low values",0.989
same,normalized growth,"S. cerevisiae deletion strains, locus YJR066W, strain TOR1 (second series), hits give low values",0.99
same,normalized growth,"S. cerevisiae deletion strains, locus YJR066W, strain TOR1, hits give low values",1.17
same,normalized growth,"S. cerevisiae deletion strains, locus YKL048C, strain ELM1, hits give low values",0.98
same,normalized growth,"S. cerevisiae deletion strains, locus YKL067W, strain YNK1, hits give low values",0.98
same,normalized growth,"S. cerevisiae deletion strains, locus YKL101W, strain HSL1, hits give low values",0.992
same,normalized growth,"S. cerevisiae deletion strains, locus YKL193C, strain SDS22, hits give low values",0.97
same,normalized growth,"S. cerevisiae deletion strains, locus YKL203C, strain TOR2, hits give low values",1.09
same,normalized growth,"S. cerevisiae deletion strains, locus YLR113W, strain HOG1, hits give low values",1.06
same,normalized growth,"S. cerevisiae deletion strains, locus YLR133W, strain CKI1, hits give low values",0.984
same,normalized growth,"S. cerevisiae deletion strains, locus YLR403W, strain SFP1, hits give low values",0.999
same,normalized growth,"S. cerevisiae deletion strains, locus YML070W, strain DAK1, hits give low values",1
same,normalized growth,"S. cerevisiae deletion strains, locus YMR001C, strain CDC5, hits give low values",0.971
same,normalized growth,"S. cerevisiae deletion strains, locus YMR205C, strain PFK2 (second series), hits give low values",0.99
same,normalized growth,"S. cerevisiae deletion strains, locus YMR277W, strain FCP1, hits give low values",0.978
same,normalized growth,"S. cerevisiae deletion strains, locus YNL006W, strain LST8, hits give low values",0.978
same,normalized growth,"S. cerevisiae deletion strains, locus YNL020C, strain ARK1, hits give low values",0.982
same,normalized growth,"S. cerevisiae deletion strains, locus YNL161W, strain CBK1, hits give low values",0.984
same,normalized growth,"S. cerevisiae deletion strains, locus YNL183C, strain NPR1, hits give low values",1.11
same,normalized growth,"S. cerevisiae deletion strains, locus YNL207W, strain RIO2, hits give low values",0.995
same,normalized growth,"S. cerevisiae deletion strains, locus YNL222W, strain SSU72, hits give low values",0.972
same,normalized growth,"S. cerevisiae deletion strains, locus YNL307C, strain MCK1 (second series), hits give low values",0.996
same,normalized growth,"S. cerevisiae deletion strains, locus YOL078W, strain AVO1, hits give low values",0.982
same,normalized growth,"S. cerevisiae deletion strains, locus YOL136C, strain PFK27, hits give low values",1.01
same,normalized growth,"S. cerevisiae deletion strains, locus YOR061W, strain CKA2, hits give low values",0.996
same,normalized growth,"S. cerevisiae deletion strains, locus YOR119C, strain RIO1, hits give low values",1.04
same,normalized growth,"S. cerevisiae deletion strains, locus YOR231W, strain MKK1, hits give low values",1.1
same,normalized growth,"S. cerevisiae deletion strains, locus YOR329C, strain SCD5, hits give low values",0.985
same,normalized growth,"S. cerevisiae deletion strains, locus YPL031C, strain PHO85, hits give low values",1.01
same,normalized growth,"S. cerevisiae deletion strains, locus YPL153C, strain RAD53, hits give low values",1.01
same,normalized growth,"S. cerevisiae deletion strains, locus YPL204W, strain HRR25, hits give low values",1
same,normalized growth,"S. cerevisiae deletion strains, locus YPL209C, strain IPL1, hits give low values",0.988
same,normalized growth,"S. cerevisiae deletion strains, locus YPL256C, strain CLN2, hits give low values",1.12
same,normalized growth,"S. cerevisiae deletion strains, locus YPR025C, strain CCL1, hits give low values",0.973
same,normalized growth,"S. cerevisiae deletion strains, locus YPR106W, strain ISR1, hits give low values",0.987
same,normalized growth,"S. cerevisiae deletion strains, locus YPR111W, strain DBF20, hits give low values",0.977
same,normalized growth,"S. cerevisiae deletion strains, strain NNK1, hits give low values",0.994
same,normalized growth,"S. cerevisiae deletion strains, strain TSCII, hits give low values",0.981
NCc1cc(=O)[nH]o1,normalized growth,[3],1.05
same,normalized growth,[4],1
same,normalized growth,[5],1.01
same,normalized growth,[6],1.02
same,normalized growth,[7],1
same,normalized growth,[8],1
same,normalized growth,[9],1.02
same,normalized growth,[10],1.01
same,normalized growth,[11],1.01
same,normalized growth,[12],1
same,normalized growth,[13],1.01
same,normalized growth,[14],0.989
c1cnc(N2CCN(Cc3ccc4c(c3)OCO4)CC2)nc1,normalized growth,[15],0.95
same,normalized growth,[3],0.967
same,normalized growth,[4],0.982
same,normalized growth,[16],0.996
same,normalized growth,[5],0.988
same,normalized growth,[6],0.988
same,normalized growth,[17],0.993
same,normalized growth,[7],0.999
same,normalized growth,[8],1
same,normalized growth,[9],0.976
same,normalized growth,[10],0.985
same,normalized growth,[11],0.979
same,normalized growth,[12],0.985
same,normalized growth,[13],0.991
O=C(COc1ccc2c(c1)OCO2)N1CCN(c2ncc(C(F)(F)F)cc2Cl)CC1,normalized growth,[15],0.993
same,normalized growth,"S. cerevisiae deletion strains, locus YBR229C, strain ROT2, hits give low values",1
same,normalized growth,"S. cerevisiae deletion strains, locus YCL061C, strain MRC1, hits give low values",0.983
same,normalized growth,[1],1.03
same,normalized growth,[16],0.997
same,normalized growth,"S. cerevisiae deletion strains, locus YEL061C, strain CIN8, hits give low values",0.948
same,normalized growth,[17],0.996
same,normalized growth,[2],0.55 (active)
same,normalized growth,"S. cerevisiae deletion strains, locus YHR087W, strain rtc3, hits give low values",0.977
same,normalized growth,"S. cerevisiae deletion strains, locus YJL187C, strain SWE1, hits give low values",1
same,normalized growth,"S. cerevisiae deletion strains, locus YJR043C, strain POL32, hits give low values",1.03
same,normalized growth,"S. cerevisiae deletion strains, locus YJR075W, strain HOC1, hits give low values",0.984
same,normalized growth,"S. cerevisiae deletion strains, locus YKL190W, strain CNB1, hits give low values",0.963
same,normalized growth,"S. cerevisiae deletion strains, locus YLR039C, strain RIC1, hits give low values",0.876
same,normalized growth,"S. cerevisiae deletion strains, locus YLR058C, strain SHM2 (second series), hits give low values",0.998
same,normalized growth,"S. cerevisiae deletion strains, locus YLR085C, strain ARP6, hits give low values",0.7 (active)
same,normalized growth,"S. cerevisiae deletion strains, locus YLR262C, strain YPT6, hits give low values",0.885
same,normalized growth,"S. cerevisiae deletion strains, locus YML094W, strain GIM5, hits give low values",0.964
same,normalized growth,"S. cerevisiae deletion strains, locus YMR219W, strain ESC1, hits give low values",0.994
same,normalized growth,"S. cerevisiae deletion strains, locus YMR263W, strain SAP30, hits give low values",1.01
same,normalized growth,[7],0.791
same,normalized growth,"S. cerevisiae deletion strains, locus YNL153C, strain GIM3, hits give low values",0.978
same,normalized growth,"S. cerevisiae deletion strains, locus YNL298W, strain CLA4 (second series), hits give low values",0.944
same,normalized growth,[11],0.987
same,normalized growth,"S. cerevisiae deletion strains, locus YNR030W, strain Alg12, hits give low values",0.92
same,normalized growth,"S. cerevisiae deletion strains, locus YOL006C, strain TOP1, hits give low values",0.999
same,normalized growth,[13],1.03
same,normalized growth,[14],1.06
same,normalized growth,"S. cerevisiae deletion strains, locus YPR135W, strain CTF4, hits give low values",0.802
same,normalized growth,"S. cerevisiae strains, strain wild type, hits give low values",0.985

# — PubChem BioAssay AID1159580 (chemical genetic matrix, 2015)
